Only some compounds are listed: those with a hit (about 1.7% of all), similar ones and a draw of the others.
EphB4 ephrin blk: antagonists of human EphB4-ephrin-B2 interaction. 0.15% of 97,000 active. P54760. inhibition, % at 7 µM. EphB4 LBD / TNYL-RAW-Alexa532 peptide, fluorescence polarization;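 active = inhibition above the screen-wide mean inhibition plus 3 SD, cut at about 15% in these data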;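 note: 0% = DMSO wells and 100% = excess unlabeled TNYL-RAW peptide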
FAK inh: FAK (human) kinase inhibition; inhibition, %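 (tested at 7 µM)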; 0.84% of 97,000 active; Q05397; biochemical FAK kinase activity assay; AID 727; in the data active = inhibition above about 19%;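 note: 0% = DMSO and 100% = reference compound high control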
PLK1 kinase inh: blocks human PLK1 kinase activity; P53350; recombinant PLK1 kinase, TR-FRET peptide phosphorylation; inhibition, % at 10 µM; 0.53% of 97,000 active; AID 619;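 active = inhibition of 50% or more in the single-concentration screen; inactive = inhibition below 50%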;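 note: 0% = DMSO max control and 100% = H-89 dihydrochloride min control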
PLK1 PBD inh: inhibitors of human Plk1 polo box domain binding; P53350; AID 693; Plk1 PBD phosphopeptide binding, fluorescence polarization; 0.13% of 97,000 active; inhibition, %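 (tested at about 20 µM)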; in the data active = inhibition above about 34%, passing the limit was not always enough
PTPN22 inh 2: blocks human PTPN22 phosphatase activity | AID 640 | Q9Y2R2 | recombinant LYP catalytic domain, DiFMUP fluorescence | inhibition, % at 2 µM | 0.21% of 96,000 active;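 active = inhibition at 2 µM at or above a set limit, the screen mean plus 3 SD, cut at about 24% in these data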;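 note: 0% = DMSO with enzyme and 100% = enzyme fully blocked by orthovanadate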
PTPN22 act: activators of human LYP (PTPN22) phosphatase; Q9Y2R2; recombinant LYP, DiFMUP fluorescence; 0 = plate median, 100 = signal doubled; activation, % at 2 µM; 0.11% of 96,000 active;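 active = activation at 2 µM above a set limit, the mean plus 5 SD, cut at about 37% in these data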
Starred values were filed as active, the others as inactive; · = not tested or not shown; [ ] = remark or other dose.

SMILES	EphB4 ephrin blk	FAK inh	PLK1 kinase inh	PLK1 PBD inh	PTPN22 inh 2	PTPN22 act
COc1ccc(CNC(=O)c2ccc(NS(=O)(=O)c3c(C)noc3C)cc2)cc1	3.0	-0.8	-5.2	17.3	-10.2	8.0
O=C1CCCc2c1[nH]c1c(Br)cccc21	3.2	5.0	-10.5	1.2	-4.6	3.4
CCOC(=O)c1cnc2c(C#N)c(C)nn2c1-c1ccccc1	-3.9	-5.1	64.2*	9.9	·	·
O=C(O)/C(=C\c1ccco1)NC(=O)c1cccc2ccccc12	16.6*	-2.9	-3.1	-13.8	4.0	0.0
CCOC(=O)c1c(NC(=O)CSc2nnc3c(n2)[nH]c2ccccc23)sc2c1CCN(C)C2	-6.6	19.6*	0.7	-21.0	2.2	-4.6
CCOC(=O)c1c(NC(C)=O)sc2c1CCCNC2=O	1.7	5.8	-4.1	-20.8	-2.3	0.1
CC(CS(=O)(=O)c1ccc2ccccc2c1)N1CCN(C2CCCCC2)CC1 (centres undefined)	12.5	1.2	-13.8	4.1	-3.8	0.2
Cc1noc(C)c1CSc1ccccc1C(=O)Nc1nccs1	-10.2	-5.0	-6.5	-11.3	-1.9	0.6
O=C(Nc1ccc(N2CCCCC2)c(Cl)c1)c1ccc2c(c1)OCCO2	2.3	2.5	-35.8	18.2	35.7*	-34.3
O=c1nc(-c2ccccc2)c2ccccc2[nH]1	2.1	-0.6	60.3*	6.9	0.7	-1.3
OC(COc1ccc(Cl)cc1)CN1CCCCC1 (centres undefined)	1.6	-2.7	-9.5	-18.9	-5.7	6.3
COc1ccc(C2/C(=C(/O)c3ccccc3)C(=O)C(=O)N2CCO)cc1 (centres undefined)	-1.1	-3.9	-6.5	5.1	-11.5	8.8
O=C(c1c[nH]c2ccc(S(=O)(=O)N3CCC4(CC3)OCCO4)cc2c1=O)N1CCOCC1	16.9*	4.0	-4.6	4.0	-3.4	0.1
O=C1c2ccccc2-c2onc3ccc(Oc4ccccc4)c1c23	1.3	36.4*	16.6	-68.7	9.1	-7.6
Fc1ccc(Sc2cc(Cl)c(-c3ccccc3)nn2)cc1	20.0*	4.2	-10.8	-6.1	-0.2	2.7
O=c1oc2ccc3ccccc3c2cc1-c1nc2ccccc2o1	6.1	19.0*	1.8	19.6	11.3	-14.1
CC1(C)Cc2c(C#N)c(NCCCO)nc(-c3ccccc3)c2CO1	-3.5	1.9	66.8*	-5.4	·	·
O=C1CCCc2c1[nH]c1ccccc21	16.5*	5.9	-3.8	-2.5	-3.9	2.8
COCCn1nnnc1CN(CCc1ccccc1)Cc1cc2ccc(C)cc2[nH]c1=O	7.2	-2.0	-5.2	0.8	-11.4	8.7
COc1ccc(C(C)(C)C)cc1NC(=O)c1c(C)noc1C	2.7	-1.1	-5.5	-7.8	1.8	-4.6
Clc1ccc(C2=Nn3c(nnc3-c3cc(-c4ccccc4)n[nH]3)SC2)cc1	1.6	-2.9	-11.9	-5.7	27.5*	-23.6
CCOc1ccc(NC(=O)C(C)Oc2ccccc2C(=O)Nc2ccc(C)c(Cl)c2)cc1 (centres undefined)	16.8*	2.2	-7.8	-2.5	-4.0	8.4
CCOC(=O)c1c(NC(=O)CC)sc(C(C)=O)c1C	-7.2	-1.7	-4.5	10.3	-2.2	0.1
Cc1[nH]c2ccccc2c1Cc1nnc(SCc2ccccc2)o1	-3.0	-1.4	-9.1	-20.0	-4.2	1.3
COc1cccc(-c2nc(CS(=O)CC(=O)NC3CCCC3)c(C)o2)c1 (centres undefined)	-0.1	2.9	66.4*	15.3	·	·
SMILES	EphB4 ephrin blk	FAK inh	PLK1 kinase inh	PLK1 PBD inh	PTPN22 inh 2	PTPN22 act
CC(C)N(Cc1nc(-c2ccc(Cl)cc2)no1)C(=O)CCCN1C(=O)c2ccccc2C1=O	1.6	8.8	53.8*	-6.4	·	·
Cc1c(C(=O)OCC(=O)N2CC(=O)Nc3ccccc32)oc2ccc(Br)cc12	-3.3	-0.9	-10.5	-18.4	8.7	-7.0
Cn1c2c(c(=O)n(C)c1=O)C(c1ccccc1OC(F)F)C1=C(CCCC1=O)N2 (centres undefined)	4.8	7.8	-6.3	-5.4	-0.5	-1.0
OC(COc1c(Cl)cc(Cl)cc1Cl)CN1CCCCC1 (centres undefined)	4.2	-2.2	54.2*	-0.6	-10.6	7.8
Cc1ccc(-n2c(C)cc(C(=S)N3CCOCC3)c2C)cc1C	-0.4	3.7	-11.2	7.5	18.9	-15.8
COC(=O)C1CCN(S(=O)(=O)c2ccc(OC)cc2)CC1	-0.8	1.9	-8.2	27.5	5.3	-4.3
CC(C)OC(=O)C1C2C=CC3(CN(Cc4cccs4)C(=O)C13)O2 (centres undefined)	3.6	-3.1	-16.7	-22.8	-0.7	3.2
O=C(NNS(=O)(=O)c1ccc([N+](=O)[O-])cc1)c1cnn(-c2ccccc2)c1-n1cccc1	-7.3	-1.1	-13.1	2.9	3.2	-1.7
CCOC(=O)C1CCN(S(=O)(=O)Cc2ccccc2)C1=O (centres undefined)	15.4*	5.3	-0.4	0.4	-7.1	5.4
CCCCOCCCNC(=O)CCCOc1ccccc1	-4.8	0.0	-11.7	-22.3	-3.4	4.0
COCCn1c(C)cc(C(=O)COc2nc3ccccc3nc2C)c1C	20.0*	4.2	-8.9	-6.7	-3.3	0.8
COc1cccc(-c2nc(CS(=O)CC(=O)O)c(C)o2)c1 (centres undefined)	-6.0	0.2	-8.6	15.7	-3.7	3.8
CCOc1cccc(CNn2cnnc2)c1OCc1ccccc1Cl	4.4	-2.5	-6.2	7.1	-2.0	3.8
CCOC(=O)C1CCCN(Cc2sccc2C)C1 (centres undefined)	2.3	-2.5	-3.5	-7.7	15.2	-14.8
Cc1c(Cl)cccc1NC(=O)c1ccc(-n2ccnc2)nc1	1.6	0.2	-3.7	-20.3	-5.8	1.6
O=C(CSc1ncnc2nc[nH]c12)N1CCOCC1	1.8	0.2	20.6	-16.9	-8.6	8.4
O=C(CSc1nnc(CNc2ccc(Cl)cc2)o1)Nc1nc2ccccc2s1	8.1	-1.1	55.8*	-8.2	-0.1	-1.0
CCOC(=O)C(Oc1ccc(=O)n(-c2ccccc2)n1)C(C)=O (centres undefined)	8.7	3.1	-8.4	7.1	-14.9	13.1
Fc1ccc(-c2nc3ccncc3[nH]2)cc1	3.3	4.7	64.6*	-12.2	-2.3	5.3
Cc1ccc(-c2csc3nnc(SCC(=O)Nc4cccc(C)n4)n23)cc1	-7.9	-1.8	-7.7	-16.2	1.8	-2.4
CC(=O)NC1CC2CCCC(C1)N2C(=O)Nc1ccccc1 (centres undefined)	0.8	-1.2	-7.9	1.9	59.5*	-58.8
